The list is not random: actives were taken first. Their share in the collection is about 1.5%.
Mtb MbtI inh – MbtI salicylate synthase inhibition. purified MbtI enzyme, fluorescence intensity read-out. inhibition, % (no concentration beside the values). 100,000 tested, 0.89% active; in the data active = inhibition mostly above about 56%, no sharp cut-off; inactive = mostly below about 77%
Target sequence (P9WFX0 whole entry, looked up): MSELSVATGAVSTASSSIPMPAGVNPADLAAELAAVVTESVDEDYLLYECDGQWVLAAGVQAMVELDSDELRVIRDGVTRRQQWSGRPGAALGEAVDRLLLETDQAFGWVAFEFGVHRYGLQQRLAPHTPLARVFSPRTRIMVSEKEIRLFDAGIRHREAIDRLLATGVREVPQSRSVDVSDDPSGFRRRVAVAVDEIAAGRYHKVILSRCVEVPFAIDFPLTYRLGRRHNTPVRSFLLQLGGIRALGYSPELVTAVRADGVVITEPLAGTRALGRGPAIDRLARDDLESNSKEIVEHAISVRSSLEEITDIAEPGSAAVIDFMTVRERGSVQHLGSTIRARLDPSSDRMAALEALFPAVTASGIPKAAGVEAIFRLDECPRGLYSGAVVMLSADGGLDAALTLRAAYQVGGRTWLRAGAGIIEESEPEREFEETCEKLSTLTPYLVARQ
AID504770 – E. coli YBA685 growth inhibition, screen for V. cholerae RctB inhibitors; E. coli YBA685 rctB-dependent plasmid, OD600 growth, 3 h; active compounds read low; z-score (test concentration not listed); 130,000 tested, 0.27% active; in the data active = z-score below about -2, passing the limit was not always enough
MenB inh – Mtb MenB enzyme inhibition. P9WNP5. MenB enzyme assay, absorbance read-out. inhibition, % (test concentration not listed). 100,000 tested, 0.43% active; in the data active = inhibition above about 21%, passing the limit was not always enough
PV pol inh – poliovirus RNA polymerase inhibition; % elongation, % (compound at 16.7 µg/mL); poliovirus polymerase elongation, fluorescence polarization; active compounds read low; 150,000 tested, 0.66% active; P03300; in the data active = % elongation below about 90%
An asterisk follows results filed as active; i = inactive; x = no result given; ! = a repeat was not active.

SMILES | Mtb MbtI inh | AID504770 | MenB inh | PV pol inh
Cc1nc2c3ccccc3nc(NNC(=O)CCC(=O)N3CCN(c4ccc(F)cc4)CC3)n2n1 | x | x | x | 95
CN(C)c1ccc(C(=C2C=CC(=[N+](C)C)C=C2)c2ccc(N(C)C)cc2)cc1 | 9 | 5.7 | 6 | 98
CCOC(=O)c1ccc(NC(=S)NC(C)c2ccc3c(c2)OCCO3)cc1 (stereo not given) | -1 | 0.6 | -23 | 54*
c1ccc(-c2nn3c(-c4ccccc4)nnc3s2)cc1 | 19 | 0.5 | -3 | 101
COC(=O)c1c(-c2cccs2)csc1NC(=O)CN1CCOCC1 | -22 | -0.85 | -19 | 99
O=C(O)Cc1ccc(NCc2ccc(Br)cc2)cc1 | 66* | -0.65 | 4 | 102
COC(=O)c1c(-c2cccs2)csc1NC(=O)COc1ccc(C)cc1 | x | x | x | 96
CC(C)c1ccc(NC(=S)Sc2ccc(F)cc2F)cc1 | 65* | -0.85 | -12 | 97
Cc1cccc(NC(=O)C2CCN(c3ccc(-c4cccs4)nn3)CC2)n1 | 4 | -0.6 | 5 | 98
CN1C2CCC1CC(NC1CCCCC1)C2 (stereo not given) | x | 1.2 | 4 | 80*
NC(=S)c1sccc1CS(=O)c1ccc(Cl)cc1 (stereo not given) | 59* | -0.7 | 2 | 107
CO[C@@]12[C@@H]3NC3CN1C1=C(C(=O)C(N)=C(C)C1=O)[C@@H]2COC(N)=O (stereo not given in full) | -12 | -5.2* | 0 | 100
Cc1ccc(NC(=O)CSc2nc3n[nH]c(C)c3c(=N)n2-c2cccc(C)c2)cc1 | x | x | x | 104
Cc1ccc(Cl)cc1NC(=O)Nc1cn(CC(C)C)c(=O)c2ccccc12 | x | x | x | 69*
COc1cccc(/C=N/N2C(=O)CSC2=S)c1O | 4 | -0.45 | -37 | 85*
CSc1ccccc1NC(=O)CN1CCc2ccccc21 | 4 | 0.1 | -9 | 88*
O=C(CCn1c(=O)oc2ccccc21)Oc1cccc(Cl)c1 | x | 0.6 | x | x
Cc1nn(-c2ccc(Cl)cc2)c2sc(C(=O)N(C)C3CCCCC3)cc12 | -6 | -0.2 | 5 | 106
N#Cc1c(N)cc(N)[nH]c1=S | 97* | -0.8 | -1 | 104
N#CC(C#N)=NNc1ccccc1C(N)=O | 26 | -3.6* | -447 | 101
CCc1ccc(C(=O)Nc2nncs2)cc1 | 9 | 0.55 | 13 | 100
CNC(=O)Cn1c2cc(OC)c(OC)cc2c2nc(=O)cc(C)n21 | x | 1 | x | x
CNc1nc(-c2cccs2)ns1 | x | -1 | x | x
CCOc1ccc(OCCCCN(C)C)cc1 | 1 | 0.2 | -30 | 101
CCCOc1ccc(C(=O)CCN(C)C)cc1 | 59* | -0.85 | -57 | 97
SMILES | Mtb MbtI inh | AID504770 | MenB inh | PV pol inh
CNS(=O)(=O)c1ccc(C(=O)NCC(=O)N2CCCC2c2ccc3c(c2)OCCCO3)cc1 (stereo not given) | 7 | 0.7 | -18 | 104
Cc1oc(C(C)(C)C)cc1C(=O)Nc1ccc(F)cc1 | x | 0.85 | x | x
COc1cc(NC(=O)c2cc(=O)n3c(nc4ccccc43)s2)cc(OC)c1 | -14 | -0.35 | x | x
COc1ccc(-n2c(-c3ccco3)nc3ccccc3c2=O)cc1 | -1 | 0 | -2 | 100
NC(=S)N(c1ccccc1)c1ccccc1 | 5 | 1.1 | 32* | 101
O=C1NC(=O)C(c2ccccc2)N1 (stereo not given) | -3 | -1.1 | -2 | 106
CCCCNC(=O)CCC(=O)NNc1nc2ccccc2c2nc(C)nn12 | x | x | x | 81*
C=C(C)CN(CC)c1nc(N)c2c(N)nc3c(c2c1C#N)CC(=O)N3C12CC3CC(CC(C3)C1)C2 | -18 | 1 | -2 | 102
O=C(Cc1ccccc1Cl)NC1(O)C(=O)c2ccccc2C1=O | -9 | -0.6 | -10 | 83*
CSc1ccc(CCNC(=O)CCc2c(C)nc3c4cccnc4nn3c2C)cc1 | x | x | x | 14*
CC(C)c1ccc(S(=O)(=O)/N=C2/C=C(Sc3ncn[nH]3)C(=O)c3ccccc32)cc1 | 88 | 0.4 | 8 | 66*
CC(C)Cc1ccc(CC(=O)O)cc1 | 89 | -0.15 | -48 | 80*
CC1=C/C(=N/OC(=O)c2ccccc2)C=CC1=O | 0 | -1 | -47 | 102
CSc1ccccc1N1C(=O)C=CC1=O | 101* | -2.5* | -5 | 102
O=C(O)/C=C/c1ccco1 | 25 | 0.5 | -11 | 101
COC(=O)c1c(-c2cccs2)csc1NC(=O)COc1ccc(C(C)C)cc1 | x | x | x | 70*
CN(C)Cc1ccccc1CN | -3 | -3.7* | -17 | 107
O=C(Nc1ccccc1)C1CCN(c2ccc(C(F)(F)F)cn2)CC1 | x | -0.1 | x | x
O=C(Nc1nccs1)C1CCN(S(=O)(=O)c2ccccc2)CC1 | -7 | -2.3* | -53 | 105
CC1CN(C(C)(C)C)CCC1(O)c1ccccc1 (stereo not given) | -1 | 0.9 | 34* | 101
C=CCn1c(C)cc(-c2csc(NCc3ccccc3)n2)c1C | -1 | -0.7 | -6 | 116
Cn1ncc2c(c(SCc3ccc(Cl)cc3Cl)nn2C)c1=O | 21 | -2 | -17 | 101
Cn1nc(C2CC2)cc1C(=O)O | 2 | -0.35 | 30* | 102
Cc1[nH]n(-c2ccc(Br)cc2)c(=O)c1C1=c2ccccc2=NC1=O | 64* | -0.35 | 3 | 101
COc1ccc(F)cc1S(=O)(=O)Nc1cccc(-c2ccc(N3CCCCCC3)nn2)c1 | x | x | x | 110
SMILES | Mtb MbtI inh | AID504770 | MenB inh | PV pol inh
N#CCOC(=O)c1nc(-c2ccccc2)n(-c2ccccc2)n1 | -5 | -0.5 | -11 | 83*
O=C1CC(Cc2ccccc2)C(=O)N1Cc1ccco1 (stereo not given) | -10 | -0.2 | 36* | 100
O=c1c2ccccc2n2c(-c3ccc(Cl)cc3)nnc2n1CCc1ccccc1 | x | x | x | 74*
CC(C)Cn1cc(NC(=O)NCc2ccccn2)c2ccccc2c1=O | 96 | -0.1 | -20 | 100
Cc1ccc(C)c(C(=O)NCC(C)C)c1 | -18 | -0.35 | -2 | 101
CCOC(=O)c1c(NC(=O)c2ccc(S(=O)(=O)N(C)C)cc2)sc2c1CCN(C)C2 | x | x | x | 99
O=S(=O)(Nc1ccccc1-c1ccccc1)c1cccs1 | 5 | 2.7 | 52* | 104
CC1CCN(C(=O)CN(CCc2ccccc2)S(C)(=O)=O)CC1 | -8 | -0.55 | -40 | 106
CCCOc1ccc(C(=O)O)cc1 | -5 | -0.15 | x | 103
CCCCN(C)C(=O)CCC(=O)NNc1nc2ccccc2c2nc(C)nn12 | x | x | x | 81*
O=S(=O)(c1cccc(Cl)c1Cl)N1CCOCC1 | -6 | 0.95 | 33* | 100
c1coc(-c2nnc(-c3ccco3)nn2)c1 | 13 | 1.3 | -63 | 43*
Cc1cc(NC(=O)CN2C(=O)CC(c3ccccc3)Sc3ccccc32)no1 (stereo not given) | x | -0.5 | x | x
O=c1c2cnn(CCO)c2ncn1Cc1cccc2ccccc12 | 8 | 2.1 | 7 | 95
CN(CC(=O)N1CCCC1=O)Cc1ccccc1 | -5 | -0.55 | -59 | 105
